Experimental data as given in PubChem BioAssay (NCI).
Compounds without any hit were thinned out: in the full panel of roughly 83,000, 20% have a hit.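 Testing used 96-well plates and a 48-hour single-concentration exposure. Example: -40 means 40% of the starting cells died.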 Values without a mark were called inactive. The source made the active and inactive calls. The calls were made as follows: active = growth percent below 10; inactive = the rest.

Key:
Test in all cases: NCI-60 one-dose screen, 48 h (100 = growth as untreated, 0 = no growth, -100 = all killed)
Settings in all cases: 10 µM unless noted
HCT-15 colon = test system: HCT-15 colon
HT29 colon = test system: HT29 colon
SNB-75 CNS = test system: SNB-75 CNS
SNB-19 CNS = test system: SNB-19 CNS
U251 CNS = test system: U251 CNS
PC-3 prostate = test system: PC-3 prostate
SK-MEL-5 melanoma = test system: SK-MEL-5 melanoma
UACC-62 melanoma = test system: UACC-62 melanoma
LOX IMVI melanoma = test system: LOX IMVI melanoma
SK-MEL-28 melanoma = test system: SK-MEL-28 melanoma

SMILES | growth (HCT-15 colon) | growth (HT29 colon) | growth (SNB-75 CNS) | growth (SNB-19 CNS) | growth (U251 CNS) | growth (PC-3 prostate) | growth (SK-MEL-5 melanoma) | growth (UACC-62 melanoma) | growth (LOX IMVI melanoma) | growth (SK-MEL-28 melanoma)
C=C1CCc2nc(SCC(=O)O)ccc2N1 | 99.1% | 109% | 85.1% | 92.7% | 112% | 104% | 101% | 93.2% | 96.9% | 106%
Cn1cc(-c2nn3cc(-c4ccncc4)nc3s2)c2cc(F)ccc21 | 38.7% | 68.8% | 65% | 90.1% | 98.3% | 68.3% | 87.6% | 75.9% | 10.5% | 105%
C(=N\Nc1nc(N/N=C/c2ccc3c(c2)OCO3)nc(N2CCCCC2)n1)/c1ccc2c(c1)OCO2 | 33.8% | 38.2% | 113% | 80.3% | 81.4% | 73.6% | 96.8% | 102% | 47.9% | 109%
Clc1ccc2[nH]cc(-c3cncn3CCc3ccc4c(c3)OCO4)c2c1 | 72% | 70.5% | 73.8% | 82.1% | 69.9% | 51% | 33.8% | 62.3% | 91.5% | 93.5%
CC1(C)CC[C@]2(C(=O)NCCCCCCN(CCCN)CCCN)CC[C@]3(C)C(=CC[C@@H]4[C@@]5(C)CC[C@H](O)C(C)(C)[C@@H]5CC[C@]43C)[C@@H]2C1 | 105% | 110% | 95.5% | 96.5% | 94% | 103% | 101% | 88.1% | 98.1% | 107%
C=C(C)[C@@H]1CC[C@]2(C(=O)O)CC[C@]3(C)[C@H](CC[C@@H]4[C@@]5(C)C/C(=C/c6ccccn6)C(=O)C(C)(C)[C@@H]5CC[C@]43C)[C@@H]12 | 18.9% | 40.8% | 61.1% | 50.3% | 27.9% | 28.4% | 31.8% | 40.1% | 34.6% | 64%
CNC(=O)c1cc(-c2ccc(NC(=S)Nc3cccc(C(F)(F)F)c3)cc2)nc2cccnc12 | 98.2% | 99.7% | 91.2% | 94.7% | 95.3% | 96.1% | 96.2% | 89.9% | 95.3% | 99.9%
COc1ccc(/C=N/N=C(/c2ccccc2)c2ccc3nc(-c4ccc(Cl)cc4)[nH]c3c2)cc1 | 59.7% | 65.7% | 106% | 84.2% | 79.4% | 54.7% | 81% | 91.9% | 77.6% | 88.4%
Cc1ccc(C(=O)Nc2ccc(CNCCN3CCNCC3)c(C(F)(F)F)c2)cc1C#Cc1cnc2cccnn12 | 14.1% | 5.76% (active) | 42.5% | 8.65% (active) | -6.31% (active) | 23.8% | -87.1% (active) | -41% (active) | -86.1% (active) | -68% (active)
O=C(CSc1nc2ccccc2c(=O)n1-c1ccccc1)N/N=C/c1ccc(Oc2ccc(Br)cc2)cc1 | 63.7% | 38.2% | 57.8% | 39.9% | 21.5% | 71.8% | 59.1% | 68.8% | 21% | 70.9%
CNC(=O)c1cc(Oc2ccc3c(c2)sc2nc(-c4ccc(N(C)C)cc4)cn23)ccn1 | 8.11% (active) | -16.1% (active) | 17.8% | 25% | 13.5% | 32.4% | 11.9% | 41.4% | 0.0095% (active) | 56.8%
CC1(C)CC[C@]23CC[C@]4(C)[C@H](CC[C@@H]5[C@@]6(C)CC[C@H](NCO)C(C)(C)[C@@H]6CC[C@]54C)[C@H]2[C@H]1OC3 | -13.5% (active) | 17.9% | 86.5% | 36.9% | 1.32% (active) | 75% | 97.7% | 99.6% | -89.9% (active) | 89.5%
Cc1cc2nc3c4cc(C#N)ccc4n(CCN(C)C)c3nc2cc1C | 2.02% (active) | -44.3% (active) | -8.73% (active) | 5.67% (active) | 2.73% (active) | 4.69% (active) | -89.5% (active) | -60.6% (active) | -55.5% (active) | -50.1% (active)
CC1=C(C)C(=O)C(Nc2cccc(C(=O)OC(C)(C)C)c2)=C(Cl)C1=O | 80.2% | 98.2% | 58.4% | 91.5% | 88.5% | 76.9% | 98.1% | 93.4% | 62.6% | 104%
CCCCCCNC(=O)Oc1ccc(/C(=C(/C)c2ccc(OC)cc2)c2ccc(OCCN3CCCCCC3)cc2)cc1 | -39.1% (active) | -34% (active) | 76.8% | 39.2% | 19.6% | 24.5% | 61.2% | 5.76% (active) | -94.2% (active) | -36.1% (active)
CC1(C)CC[C@]23CC[C@]4(C)[C@H](CC[C@@H]5[C@@]6(C)CC[C@H](N)C(C)(C)[C@@H]6CC[C@]54C)[C@H]2[C@H]1OC3 | -52.2% (active) | 20.2% | 99.5% | 47.3% | -47.9% (active) | 69.6% | 87.7% | 94.6% | -74.2% (active) | 103%
O=C(NNc1nc2cc(F)cc(F)c2n2cccc12)c1cccnn1 | 27.9% | 30.2% | 24.5% | 21.6% | 15.3% | 30.7% | -31.3% (active) | 9.53% (active) | 6.98% (active) | 23.9%
O=C(/C=C/Nc1ccc(S(=O)(=O)Nc2ncccn2)cc1)c1ccc(N=Cc2c(O)[nH]c3ccccc23)cc1 | 104% | 106% | 102% | 112% | 103% | 101% | 98.1% | 108% | 102% | 118%
CC1=C(SCC(=O)OCCCCCC(C)C)C(=O)c2ccccc2C1=O | 89.3% | 106% | 91.1% | 91.1% | 92% | 68.8% | 91.8% | 86.2% | 93.2% | 110%
CN(C)c1ccc(/C=N/Nc2nc(N/N=C/c3ccc(N(C)C)cc3)nc(N3CCCCC3)n2)cc1 | 0.121% (active) | -4.67% (active) | 101% | 86% | 50% | 84.8% | 86.7% | 101% | -73.3% (active) | 41.7%
CN1CCN(Cc2ccc(NC(=O)c3cncc(C#Cc4cnc5ccc(NCCO)nn45)c3)cc2C(F)(F)F)CC1 | 33.2% | -28% (active) | -90.5% (active) | 0.946% (active) | -19.6% (active) | 3.35% (active) | -22.2% (active) | -32.7% (active) | -87.8% (active) | -24.4% (active)
COc1ccc(CC(C)=C(c2ccc(OCCN3CCCC3)cc2)c2ccc(OCCN3CCCC3)cc2)cc1 | -85.2% (active) | -77.6% (active) | -76.7% (active) | -81% (active) | -70.1% (active) | -73.2% (active) | -96.1% (active) | -88.8% (active) | -86.6% (active) | -92.2% (active)
C#CCN(C)CCCOc1ccc(NCc2ccc(/C=C/C(=O)NO)cc2)cc1Cl | 8.05% (active) | 8.52% (active) | 9.93% (active) | 8.74% (active) | -13.3% (active) | 19% | -87.2% (active) | -53.7% (active) | -69.5% (active) | -14.4% (active)
CCN1CCN(c2ccc(NC(=O)Nc3ccc4c(ccn4-c4ccnc(C(=O)NC)c4)c3)cc2C(F)(F)F)CC1 | 9.57% (active) | -44.5% (active) | 43.7% | 81% | 44.7% | 52.6% | 67.4% | 92.8% | -87.7% (active) | -81% (active)
CCCCc1nc2c(N)nc3ccccc3c2n1Cc1ccc(OC)cc1 | 58.3% | 32.9% | 66.2% | 76% | 67.9% | 43.5% | 47.3% | 68.2% | 75% | 90.2%
CCCCc1nc2c(N)nc3ccccc3c2n1Cc1cccc(CN)c1 | 55.9% | 17.4% | 15.1% | 63.2% | 38.5% | 53.3% | 55% | 76.3% | 18.1% | 59.4%
